Most compounds without a hit are left out; they make up all but 1.3% or so of the library.
AMA1-RON2 inh: AMA1-RON2 (P. falciparum) interaction inhibition | AlphaScreen AMA1-biotinylated RON2 peptide binding | Potency, µM (top dose mostly 58.2 µM), for the others: at the highest dose activity change, negative = inhibition, usual class: inhibitors | hit rate 0.2% among 360,000 | AID 720542;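 note: 0% = vehicle wells and -100% = peptide control; nearly all actives have a fitted effect of over 45% in size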
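AMA1 (3D7) with his tag at 25 nM final met compounds first, then biotinylated RON2 peptide at 25 nM; detection used donor plus acceptor beads, 10 µg/mL apiece, read by AlphaScreen after 30 min at room temperature.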
VACV mCherry inh: vaccinia inhibition (mCherry reporter); Vaccinia virus mCherry reporter infection, fluorescence; Potency, µM (top dose mostly 36.5 µM), inactives show at the highest dose activity change, negative = inhibition, usual class: inhibitors; hit rate 0.63% among 310,000; AID 720579; calls by dose curve; tested in A549 cells; note: nearly all actives have a fitted effect of over 35% in size
VACV Venus inh: vaccinia inhibition (Venus reporter); Potency, µM (highest dose often 36.5 µM), without a hit: at the highest dose activity change, negative = inhibition, actives largely listed as inhibitors; Vaccinia virus Venus reporter expression, fluorescence; hit rate 0.46% among 330,000; AID 720580; calls by dose curve; tested in A549 cells; note: nearly all actives have a fitted effect of over 30% in size
TbPYK inhibitor: inhibitors of Trypanosoma brucei pyruvate kinase; Q57TT1; TbPYK enzyme, Kinase-Glo Plus ATP luminescence, 45 min; Potency, µM (highest dose often 76.8 µM), without a hit: at the highest dose activity, negative = inhibition, hits mostly inhibitors; hit rate 0.12% among 410,000; AID 624173; note: nearly all actives have a fitted effect of over 50% in size
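Enzyme and substrate buffer are dispensed first and compound is pin-transferred. ADP at 130 uM final then starts the reaction, which runs 45 min at room temperature. Detection reagent is added for 10 min before luminescence is imaged.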
RE007 growth inh: less growth of the S. pombe RE007 Vpr strain. Potency, µM (series often up to 92.2 µM), for the others: at the highest dose activity change, negative = less growth, usual class: inhibitors. S. pombe RE007 Vpr strain, BacTiter-Glo ATP luminescence, 24 h. hit rate 0.21% among 360,000; active = well fitted falling curve with a large enough effect; inconclusive = small, poorly fitted or top-dose-only effect; inactive = no such curve, though single readings can be large or run the other way; note: nearly all actives have a fitted effect of over 50% in size
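Fission yeast strain RE007, carrying one chromosomally integrated HIV-1 vpr copy, was seeded at OD 0.01 in PMG+AL medium with 23 nL pinned compound. After 24 h at 30 °C and 99% humidity, viability was read by BacTiter-Glo luminescence.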
LmPK inhibitor: LmPK (Leishmania mexicana) enzyme inhibition; AID 1721; purified LmPK, Kinase-Glo ATP luminescence, 1 h; hit rate 0.37% among 290,000; Potency, µM (top dose mostly 57.5 µM), for the others: at the top dose activity change, negative = inhibition, usual class: inhibitors; Q27686
Target sequence (Q27686 whole entry, looked up): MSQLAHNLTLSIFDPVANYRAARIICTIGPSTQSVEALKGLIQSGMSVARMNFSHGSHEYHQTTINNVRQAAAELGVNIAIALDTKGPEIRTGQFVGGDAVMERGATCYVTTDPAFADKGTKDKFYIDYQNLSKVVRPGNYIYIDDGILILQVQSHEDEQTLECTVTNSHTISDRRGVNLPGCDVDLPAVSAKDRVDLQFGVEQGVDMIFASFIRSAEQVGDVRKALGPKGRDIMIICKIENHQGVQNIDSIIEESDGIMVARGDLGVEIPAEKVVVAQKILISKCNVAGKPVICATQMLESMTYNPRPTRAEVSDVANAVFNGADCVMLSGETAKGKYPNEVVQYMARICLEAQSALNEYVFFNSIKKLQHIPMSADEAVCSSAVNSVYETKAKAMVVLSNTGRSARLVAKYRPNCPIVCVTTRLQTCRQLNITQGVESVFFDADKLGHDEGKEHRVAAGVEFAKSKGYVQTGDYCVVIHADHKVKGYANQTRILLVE
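Purified LmPK (0.1 nM) converted ADP (0.1 mM) to ATP with PEP (0.5 mM) in imidazole buffer pH 7.2 with KCl and MgCl2, 1 h at room temperature. ATP was read by Kinase-Glo luminescence; data normalized to uninhibited and no-enzyme controls.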
An asterisk follows results filed as active; i = inactive; u = inconclusive; x = no result given; [ ] = remark or other dose. Unless noted, calls come from the whole dose curve; as a rule, active = well fitted curve in the direction sought with a large enough effect; inconclusive = small, poorly fitted or top-dose-only effect, or another doubt; inactive = no such curve, though single readings can be large; an effect the other way counts as inactive or inconclusive. Unless noted, % is set by controls: 0 for no effect and ±100 for the full control effect; potency is the fitted concentration of half-maximal effect.

SMILES | AMA1-RON2 inh | VACV mCherry inh | VACV Venus inh | TbPYK inhibitor | RE007 growth inh | LmPK inhibitor
COc1ccc(OC)c(/C=c2\sc3nc(-c4cccs4)nn3c2=O)c1 | 9% | -8% | -2% | 3% | 26% | -1%
CC1=CC(C)(C)Nc2ccc(Cc3ccc4c(c3)C(C)=CC(C)(C)N4)cc21 | 16µM* | -15% | -20% | -8% | -5% | 2%
CSc1nsc(SCC(=O)Nc2ccc(NC(C)=O)cc2)n1 | -7% | -14% | -9% | -5% | 19% | -2%
CCC1CN2CCc3cc(OC)c(OC)cc3C2CC1CC1NCCc2cc(OC)c(OC)cc21 (centres undefined) | x | 2.2µM* | 2.5µM* | x | x | x
CCN(CC)c1ccc(/C=N/NC(=O)Cc2cccs2)c(O)c1 | 46%[11.6 µM] | 6.3µM* | u | -5% | 3% | 0%
COc1cc(Br)cc(/C=N/NC(=O)Cc2ccc(C(F)(F)F)cc2[N+](=O)[O-])c1O | 31% | 20µM* | 13µM* | 3% | 6% | 1%
CC(C)Cc1nc2cc(NS(=O)(=O)N(C)C)cc(C(=O)N3CC4(C)CC3CC(C)(C)C4)c2n1C (centres undefined) | x | -2% | 15% | x | x | x
Cn1c(Cc2c[nH]c3ccccc23)n[nH]c1=S | 13% | x | 12% | 18µM* | 1% | -5%
CCCCC(=O)NC(c1ccc(OC)cc1)c1ccc2cccnc2c1O (centres undefined) | 0% | 10µM* | u | -1% | 6% | x
CCc1ccc(C(=O)C(C)OC(=O)CNS(=O)(=O)c2ccc(C)cc2)cc1 (centres undefined) | -10% | i | -20% | -11% | 9% | x
C[C@@H](C(=O)O)c1ccc(C2CCCCC2)c2ccccc12 | x | x | x | 2% | x | x
COc1nc(Nc2nc3ccccc3c(=O)[nH]2)nc2ccc(C)cc12 | 12% | 2µM* | 2µM* | -3% | -2% | 0%
CCN(CC)CCN(C(=O)c1cc2c(ccc3ccccc32)oc1=O)c1nc2cc3c(cc2s1)OCCO3 | -8% | 10µM* | u | -2% | -3% | 5%
O=C(O/N=C1/CCCc2occc21)c1ccccc1 | 6% | x | 3% | -6% | -19% | 13µM*
NC(Cc1ccc(F)cc1)c1csc(Nc2cnccn2)n1 (centres undefined) | 90% | 10µM* | 11µM* | -7% | -13% | x
O=[N+]([O-])c1ccc(O)c2cccnc12 | 3% | -5% | 0% | -5% | -12% | 0%
CCOc1ccc(NC(=O)c2c(NCc3sccc3C)sc3c2CCCCC3)cc1 | x | -14%[7.34 µM] | -3%[7.34 µM] | -27% | x | x
C/C(=N\NC(N)=S)C1C2C3CC4C5CC(C42)C1C53 (centres undefined) | -4% | 11µM* | u | -1% | -6% | 0%
C=CC(C)(C)c1c(O)c(CC=C(C)C)c(O)c2c(=O)c3ccc(O)c(O)c3oc12 | 67% | 8.9µM* | u | -11% | u | x
CC(=O)OC1CC(OC2C(O)CC(OC3C(O)CC(OC4CCC5(C)C(CCC6C5CCC5(C)C(C7=CC(=O)OC7)CCC65O)C4)OC3C)OC2C)OC(C)C1OC1OC(CO)C(O)C(O)C1O (centres undefined) | 4% | 4.5µM* | 5.6µM* | -6% | -8% | x
Cc1cc(CNC(=O)CCN2Cc3cc(Cl)ccc3OC(C)C2)nn1C (centres undefined) | x | -5% | -2% | x | x | x
CC(=O)C[C@H]1[C@H](O[C@H]2[C@H](OC(C)C(=O)N[C@@H](C)C(=O)N[C@H](CCC(=O)N[C@@H](CCCCN)C(=O)N[C@H](C)C(=O)O)C(N)=O)[C@@H](NC(=O)O)C(O)O[C@@H]2CO)O[C@H](CO)[C@@H](O)[C@@H]1O (some centres undefined) | x | x | x | -5% | x | x
COc1ccc(C=CC(=O)c2ccc3cc(OC)c(OC)cc3c2)cc1OC | -13% | u | u | 4% | -11% | x
COc1ccc(/C=C/C(=O)NCC2Cc3cc(Cl)cc(-c4ncccn4)c3O2)cc1 (centres undefined) | x | -8% | -7% | x | x | x
O=C(NCCCc1nc2ccccc2n1CCCOc1ccccc1)C1CCCCC1 | x | -13% | -12% | x | x | x
Cc1ccc(C)c(C(=O)NCCN(C)C)c1 | -4% | x | x | 0% | 4% | 0%
O=C(NCCc1ccccc1Cl)c1ccc2c(c1)nc1n2CCOC1 | x | -8% | -3% | -1% | x | x
NC(Cc1ccc(Cl)cc1)c1csc(NC(=O)NCC2CCCCC2)n1 (centres undefined) | 56% | -4% | 10µM* | 1% | 11% | x
COc1cc(CN2CCC3(CCC(CNC(=O)c4cc(C)nn4C)O3)CC2)ccc1F (centres undefined) | x | i | -21% | x | x | x
CN1/C(=C/c2cc[n+](C)c3ccccc23)C=Cc2ccccc21 | -27% | u | u | -25% | 10µM* | u
